Results taken from PubChem BioAssay (EPA / NIEHS).
Active and inactive are the calls of the source. How the source made its calls: active means hit-call score of the fitted dose curve at least 0.9, where 1 is the maximum; inactive means score below 0.9.

Legend:
[1] = read-out: Urokinase-type plasminogen activator receptor (uPAR), PLAUR (gene 5329); assay: BSK_BE3C_uPAR: BioMAP Diversity Plus: BE3C Assay for Urokinase-type plasminogen activator receptor (uPAR) Biomarker Activity (AID 2283039); settings: primary human bronchial epithelial cells; actives raise or lower the signal
How it was run: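 Primary human bronchial epithelial cells dosed for 24 h; uPAR quantified by ELISA with bidirectional fitting against DMSO. Overt cytotoxicity assessed in parallel cultures by SRB total-protein staining (0.1% SRB, 560 nm).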

[2] = read-out: Interleukin-6 (IL6), IL6 (gene 3569); assay: BSK_CASM3C_IL6: BioMAP Diversity Plus: CASM3C Assay for Interleukin-6 (IL6) Biomarker Activity for (AID 2283040); settings: primary human coronary artery smooth muscle cells; actives raise or lower the signal
[3] = read-out: Tissue plasminogen activator (tPA), PLAT (gene 5327); assay: BSK_BE3C_tPA: BioMAP Diversity Plus: BE3C Assay for Tissue plasminogen activator (tPA) Biomarker Activity (AID 2283041); settings: primary human bronchial epithelial cells; actives raise or lower the signal
How it was run: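 Primary human bronchial epithelial cells in the BE3C system, exposed to compound for 24 h. tPA was quantified by ELISA; DMSO served as baseline, with gain or loss of signal fitted. Cytotoxicity checked in parallel cultures by SRB total-protein staining.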

[4] = read-out: Interleukin-8 (IL8), CXCL8 (gene 3576); assay: BSK_CASM3C_IL8: BioMAP Diversity Plus: CASM3C Assay for Interleukin-8 (IL8) Biomarker Activity (AID 2283042); settings: primary human coronary artery smooth muscle cells; actives raise or lower the signal;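 further: IL-8 protein level quantified by ELISA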
[5] = read-out: Human Leukocyte Antigen - DR isotype (HLADR), HLA-DRA (gene 3122); assay: BSK_CASM3C_HLADR: BioMAP Diversity Plus: CASM3C Assay for Human Leukocyte Antigen - DR isotype (HLADR) Biomarker Activity (AID 2283043); settings: primary human coronary artery smooth muscle cells; actives raise or lower the signal;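 further: cell-surface HLA-DR protein level quantified by ELISA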
[6] = read-out: Macrophage colony-stimulating factor (MCSF), CSF1 (gene 1435); assay: BSK_CASM3C_MCSF: BioMAP Diversity Plus: CASM3C Assay for Macrophage colony-stimulating factor (MCSF) Biomarker Activity (AID 2283044); settings: primary human coronary artery smooth muscle cells; actives raise or lower the signal;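 further: M-CSF protein amount quantified by ELISA after 24 h exposure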
[7] = read-out: Low-density lipoprotein receptor (LDLR), LDLR (gene 3949); assay: BSK_CASM3C_LDLR: BioMAP Diversity Plus: CASM3C Assay for Low-density lipoprotein receptor (LDLR) Biomarker Activity (AID 2283045); settings: primary human coronary artery smooth muscle cells; actives raise or lower the signal;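 further: LDLR protein level on the cell surface quantified by ELISA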
[8] = read-out: Monocyte Chemoattractant Protein-1 (MCP1), CCL2 (gene 6347); assay: BSK_CASM3C_MCP1: BioMAP Diversity Plus: CASM3C Assay for Monocyte Chemoattractant Protein-1 (MCP1) Biomarker Activity (AID 2283046); settings: primary human coronary artery smooth muscle cells; actives raise or lower the signal;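 further: MCP-1 level quantified by ELISA 24 h after dosing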
[9] = BSK_CASM3C_Proliferation: Cell Proliferation Assessment in the BioMAP Diversity Plus: CASM3C Assay (AID 2283047); settings: primary human coronary artery smooth muscle cells;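 further: sulforhodamine B total protein stain as relative cell number at 560 nm; sub-confluent cells exposed 48 h before staining; fitted both ways against DMSO so gain or loss of cell number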
[10] = read-out: Monokine induced gamma interferon (MIG), CXCL9 (gene 4283); assay: BSK_CASM3C_MIG: BioMAP Diversity Plus: CASM3C Assay for Monokine induced gamma interferon (MIG) Biomarker Activity (AID 2283048); settings: primary human coronary artery smooth muscle cells; actives raise or lower the signal;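 further: MIG protein level measured by ELISA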

Measured: AC50

CC(Cl)CN(C)C (stereo unspecified)
inactive: all assays above

c1ccc(OP(Oc2ccccc2)Oc2ccccc2)cc1
inactive: all assays above

c1ccc2c(c1)Nc1ccccc1S2
inactive: all assays above

CCOP(=S)(NC(C)C)Oc1ccccc1C(=O)OC(C)C (stereo unspecified)
inactive: all assays above

Cc1cccc(N)c1
inactive: all assays above

CCN(CC)c1ccccc1
inactive: all assays above

O=S1(=O)OCC2C(CO1)C1(Cl)C(Cl)=C(Cl)C2(Cl)C1(Cl)Cl (stereo unspecified)
active: [5] 32.7 µM | [6] 7.85 µM | [9] 20 µM
inactive: all other assays above

FC(F)(F)C(F)(C(F)(F)F)C(F)(F)C(F)(F)CC1CO1 (stereo unspecified)
inactive: all assays above

Cc1ccc(O)cc1C
active: [8] 0.658 µM
inactive: all other assays above

OCC1CO1 (stereo unspecified)
inactive: all assays above

Cc1c([N+](=O)[O-])cc2c(c1[N+](=O)[O-])C(C)(C)CC2(C)C
active: [1] 16.1 µM | [3] 10.6 µM | [5] 1.74 µM | [6] 0.378 µM | [7] 5.44 µM
inactive: all other assays above

Nc1ccc(Cl)cc1
inactive: all assays above

CCCCN(CCCC)N=O
inactive: all assays above

O=P1(N(CCCl)CCCl)NCCCO1 (stereo unspecified)
inactive: all assays above

Nc1ccc2ccccc2c1
inactive: all assays above

ClC(Cl)(Cl)c1ccccc1
inactive: all assays above

Nc1ccc([N+](=O)[O-])cc1Cl
inactive: all assays above

C=CC(=O)OCC(CC)(COC(=O)C=C)COC(=O)C=C
active: [1] 7.24 µM | [2] 2.11 µM | [3] 5.46 µM | [4] 6.3 µM | [5] 1.46 µM | [6] 1.98 µM | [8] 2.54 µM | [9] 2.84 µM | [10] 2.82 µM
inactive: [7]

O=S(=O)(F)C(F)(F)C(F)(F)C(F)(F)C(F)(F)C(F)(F)C(F)(F)C(F)(F)C(F)(F)F
inactive: all assays above

COCCOCCO
inactive: all assays above

O=P(OCC(Br)CBr)(OCC(Br)CBr)OCC(Br)CBr (stereo unspecified)
active: [9] 3.51 µM
not listed: [7]
inactive: all other assays above

ClC1=C(Cl)C2(Cl)C3C(Cl)C(Cl)CC3C1(Cl)C2(Cl)Cl (stereo unspecified)
active: [5] 20 µM | [9] 31.1 µM
inactive: all other assays above

ClC(Cl)c1ccccc1
inactive: all assays above

CCCCC(CC)COC(=O)c1c(Br)c(Br)c(Br)c(Br)c1C(=O)OCC(CC)CCCC (stereo unspecified)
inactive: all assays above

N#Cc1c(-c2ccc(Cl)cc2)[nH]c(C(F)(F)F)c1Br
active: [1] 0.656 µM | [2] 1.18 µM | [4] 0.277 µM | [5] 0.36 µM | [6] 20 µM | [7] 20 µM | [8] 0.0939 µM | [9] 0.779 µM | [10] 11.5 µM
inactive: [3]

CCCCOCCOP(=O)(OCCOCCCC)OCCOCCCC
active: [2] 8.79 µM
inactive: all other assays above

CCCN(CCC)c1c([N+](=O)[O-])cc(C(C)C)cc1[N+](=O)[O-]
active: [7] 20 µM | [9] 31.7 µM
not listed: [5]
inactive: all other assays above

CCCCC(CC)COP(=O)(Oc1ccccc1)Oc1ccccc1 (stereo unspecified)
active: [3] 3.09 µM
inactive: all other assays above

ClC(Cl)=C(c1ccc(Cl)cc1)c1ccccc1Cl
active: [1] 8.34 µM | [5] 26.1 µM | [6] 16.7 µM | [7] 23.5 µM | [8] 20 µM | [9] 30 µM
inactive: [2] | [3] | [4] | [10]

CCOP(=S)(S)OCC
inactive: all assays above

Cc1ccc([N+](=O)[O-])cc1C
inactive: all assays above

Cc1ccc(N)cc1N
inactive: all assays above

Cc1ccc2c(c1N)C(=O)c1ccccc1C2=O
not listed: [6]
inactive: all other assays above

O=[N+]([O-])c1ccc(Cl)c(Cl)c1
not listed: [1]
inactive: all other assays above

O=C(O)C(F)(F)OC(F)(F)C(F)(F)OC(F)(F)C(=O)O
inactive: all assays above

CCCCCCCc1ccc(O)cc1
inactive: [2] | [8]
active: [1] 39.3 µM | [3] 32.2 µM | [4] 23 µM | [5] 35.3 µM | [6] 35.5 µM | [7] 31.2 µM | [9] 37 µM | [10] 35.3 µM

CC(Cl)(Cl)C(=O)O
inactive: all assays above

CC(C)(C)c1ccccc1OP(=O)(Oc1ccccc1)Oc1ccccc1
active: [7] 4.61 µM | [9] 20 µM
inactive: all other assays above

NC(=O)C(F)(F)C(F)(F)F
inactive: all assays above

COP(N)(=S)OC
inactive: all assays above

CC(C)Nc1ccc(Nc2ccccc2)cc1
active: [2] 33.4 µM | [4] 34.1 µM | [5] 20 µM | [6] 20 µM | [7] 31.8 µM | [8] 32.9 µM | [9] 20 µM | [10] 28.2 µM
inactive: [1] | [3]

CCOS(=O)(=O)OCC
inactive: all assays above
